# Sfp inh: Sfp phosphopantetheinyl transferase inhibition. Biochemical Sfp PPTase activity, qHTS. Potency, µM, without a hit: largest response in the series, negative = inhibition, usual class: inhibitors. hit rate 3.5% among 310,000. AID 1490;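 note: the enzyme is Sfp with the accession as filed and its product quenches rhodamine fluorescence; 0% = enzyme reaction without inhibitor and -100% = no enzyme wells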
#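 Fluorescence-quenching assay: 15 nM Sfp-PPTase preincubated 15 min at room temperature with compound, then 5 uM rhodamine-CoA and 12.5 uM BHQ-2-labelled YbbR peptide added. Fluorescence (ex 525/em 598 nm) read at start and after 30 min; difference gives rate.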
# JMJD2A Tudor inh: blocks the human JMJD2A Tudor domain; AlphaScreen JMJD2A-Tudor / H3K4me3 peptide binding; Potency, µM (highest dose often 114 µM), for inactives: at the top dose activity change, negative = inhibition, hits mostly inhibitors; AID 504339; O75164; hit rate 4.4% among 390,000; note: % is set by controls: 0 for no effect and ±100 for the full control effect; nearly all actives have a fitted effect of over 50% in size
# Target sequence (O75164 whole entry, looked up, the tested form may be a part): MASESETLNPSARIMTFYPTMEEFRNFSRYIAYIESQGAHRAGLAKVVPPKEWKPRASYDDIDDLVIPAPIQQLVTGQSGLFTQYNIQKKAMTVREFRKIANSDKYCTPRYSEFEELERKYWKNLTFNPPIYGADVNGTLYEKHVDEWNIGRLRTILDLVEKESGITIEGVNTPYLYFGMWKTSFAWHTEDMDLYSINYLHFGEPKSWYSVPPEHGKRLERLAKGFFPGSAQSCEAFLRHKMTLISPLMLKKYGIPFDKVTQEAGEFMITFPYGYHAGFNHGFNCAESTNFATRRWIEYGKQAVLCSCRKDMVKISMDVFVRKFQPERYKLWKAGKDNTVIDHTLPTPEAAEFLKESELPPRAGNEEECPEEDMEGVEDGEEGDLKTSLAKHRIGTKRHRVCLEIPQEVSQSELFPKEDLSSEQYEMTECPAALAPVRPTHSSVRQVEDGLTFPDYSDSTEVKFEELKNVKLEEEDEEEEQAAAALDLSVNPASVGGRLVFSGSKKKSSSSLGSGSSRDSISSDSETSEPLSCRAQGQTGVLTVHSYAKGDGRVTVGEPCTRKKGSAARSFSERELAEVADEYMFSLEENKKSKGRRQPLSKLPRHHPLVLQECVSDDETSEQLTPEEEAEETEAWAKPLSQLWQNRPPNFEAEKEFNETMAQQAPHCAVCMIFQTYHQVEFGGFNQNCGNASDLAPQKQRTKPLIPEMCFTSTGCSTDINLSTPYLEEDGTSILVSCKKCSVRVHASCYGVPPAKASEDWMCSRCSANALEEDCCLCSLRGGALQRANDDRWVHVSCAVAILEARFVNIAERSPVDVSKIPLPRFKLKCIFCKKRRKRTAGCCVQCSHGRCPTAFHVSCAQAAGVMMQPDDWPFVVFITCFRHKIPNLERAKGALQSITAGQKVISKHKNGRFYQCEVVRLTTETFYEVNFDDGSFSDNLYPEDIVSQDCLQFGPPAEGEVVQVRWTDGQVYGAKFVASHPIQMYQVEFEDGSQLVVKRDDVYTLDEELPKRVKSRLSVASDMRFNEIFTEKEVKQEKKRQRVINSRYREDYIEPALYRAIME
# BAZ2B inh: inhibitors of human BAZ2B bromodomain; Q9UIF8; AlphaScreen BAZ2B-H3K14Ac peptide displacement; Potency, µM (doses to about 114 µM), without a hit: at the top dose activity change, negative = inhibition, most hits filed as inhibitors; hit rate 4.4% among 360,000; AID 504333; note: % is set by controls: 0 for no effect and ±100 for the full control effect; nearly all actives have a fitted effect of over 60% in size
#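 Protein-peptide AlphaScreen: BAZ2B 50 nM, b-H3K14Ac 50 nM, 1x PBS pH 7.4 + 0.01% Tween-20. Preincubation 30 min RT; cpd 30 min RT (top 110 uM); beads 20 min RT, light-protected.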
# G9a inh: blocks human histone lysine methyltransferase G9a; Potency, µM (highest dose often 102 µM), for the others: top-dose activity, negative = inhibition, usual class: inhibitors; AID 504332; Q96KQ7; hit rate 8.8% among 350,000; G9a H3K9 monomethylation, AlphaScreen, 2 h; note: % is set by controls: 0 for no effect and ±100 for the full control effect; nearly all actives have a fitted effect of over 75% in size
#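 Chemiluminescent proximity detection of H3K9 monomethylation, read after 10 min bead incubation in the dark. Reaction: 20 nM G9a, 500 nM biotin-H3K9 peptide, 20 uM SAM cofactor, 2 h, room temperature, following 15 min enzyme-compound preincubation.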
# HP1b chromo inh: blocks HP1-beta chromodomain binding to methylated histone tails; P83916; AlphaScreen HP1-beta / biotin-H3K9me3 peptide binding; Potency, µM (doses to about 114 µM), for inactives: at the top dose activity change, negative = inhibition, usual class: inhibitors; hit rate 0.56% among 390,000; AID 540317; note: nearly all actives have a fitted effect of over 70% in size
#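 Compound inhibition of the preformed complex between 50 nM HP1-beta and 50 nM biotinylated H3K9me3 peptide was read by AlphaScreen. Buffer was PBS pH 7.4 with 0.01% Tween-20. Incubations ran 30 min at room temperature, with 10 ug/mL donor/acceptor beads.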
# 12-LOX inh: blocks human arachidonate 12S-lipoxygenase | P18054 | purified 12hLO, xylenol orange hydroperoxide absorbance | Potency, µM (top dose mostly 108 µM), without a hit: at the highest dose activity change, negative = inhibition, actives largely listed as inhibitors | hit rate 1.1% among 580,000 | AID 1671190; note: % is set by controls: 0 for no effect and ±100 for the full control effect
#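 Purified human 12hLO (150 nM final) in 25 mM Hepes, 0.01% Triton X-100, pH 7.0 was preincubated 15 min at room temperature with compound. Then 40 uM arachidonic acid was added, 30 min. Hydroperoxide was read by Fe-XO absorbance ratio 573/405 nm.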
# * hit, by the source's call; ? = inconclusive; / = no result given; [ ] = remark or other dose. A selection: hits, their analogues and other compounds. The true share with any hit is near 8.7%. Calls come from the whole dose curve; as a rule, active = well fitted curve in the direction sought with a large enough effect; inconclusive = small, poorly fitted or top-dose-only effect, or another doubt; inactive = no such curve, though single readings can be large; an effect the other way counts as inactive or inconclusive. Potency is the fitted concentration of half-maximal effect.
SMILES,Sfp inh,JMJD2A Tudor inh,BAZ2B inh,G9a inh,HP1b chromo inh,12-LOX inh
Oc1ccccc1CNCCCN1CCOCC1,-14%,4.5µM*,?,8.9µM*,6%,?
CCc1cccc(C)c1NS(=O)(=O)Cc1ccccc1,11%,-7%,-3%,79µM*,15%,7%
Oc1c(C(c2ccccc2F)N2CCN(Cc3ccccc3)CC2)sc2nc(-c3ccco3)nn12 (stereo not drawn),/,?,?,-34%[59 µM],31%,-7%
Cc1ccc(-c2nc(CSc3nc4ncccc4[nH]3)c(C)o2)cc1,/,/,/,/,/,7%
O=C(Cc1ccc(Br)cc1)NNC(=O)c1cccs1,/,-12%,/,/,32%,5%
Clc1ccc(OCCN2CCCCC2)cc1Cl,-6%,22µM*,?,?,-57%,?
O=[N+]([O-])c1ccc(C(=S)N2CCC(Cc3ccccc3)CC2)cc1,21%,?,?,?,?,-20%
Cc1oc(-c2nc(C#N)c(NCc3ccccc3Cl)o2)cc1S(=O)(=O)N(C)C,/,/,/,/,/,-4%
Cc1cc(C(=O)OCC(=O)N2c3ccccc3CC2C)c(C)o1 (stereo not drawn),0%,-20%,-31%,11µM*,-2%,-6%
C/C(N)=C(/C#N)C(=O)CSc1nc2cc(Cl)ccc2s1,-11%,-19%,-10%,14µM*,10%,?
CC(=O)c1cccc(Nc2nc(-c3sc(C)nc3C)cs2)c1,-5%,-21%,-22%,2%,-3%,0%
Cc1ccc(S(=O)(=O)N(C)C)cc1NC(=O)c1nn(Cc2ccccc2)c(=O)c2ccccc12,/,/,/,/,/,7%
COc1ccc(N2CCN(C(=O)CCC(=O)N3Cc4ccccc4Oc4ncccc43)CC2)cc1,0%,-27%,40µM*,/,5%,-13%
CCOC(=O)c1c(C)[nH]c(C=Nc2ccc(OC)cc2)c1O,10%,?,-36%,-9%[59 µM],-5%,?
O=C(O)c1occc1CSc1ccccc1,9%,-20%,0%,?,-26%,?
S=C(NCCC(c1ccccc1)c1ccccc1)Nc1ccccc1,/,/,/,/,/,35µM*
CCCCCCCCCCn1c2c(c(=N)c3c1CCC3)CCC2,28µM*,-16%,7%,55%[12.7 µM],29%,?
Cc1ccc(NC2=C(N3CCOCC3)C(=O)c3ccccc3C2=O)cc1,-9%,14µM*,14µM*,?,13µM*,?
O=[N+]([O-])c1ccc(S(=O)(=O)N2CCN(C3CCN(Cc4ccccc4)CC3)CC2)cc1,-45%,1.8µM*,28µM*,32µM*,50µM*,?
COc1ccc(NC(=O)CN(C)CC(=O)Nc2cccc(F)c2)cc1S(=O)(=O)N1CCCCC1,/,2.8µM*,/,/,?,-20%
c1ccc(OCCCn2ccnc2)cc1,-5%,-15%,1%,/,15%,?
OCCN1CCN(CC(O)COc2ccc(-c3ccccc3)cc2)CC1 (stereo not drawn),10%,-11%,?,9%[59 µM],12%,?
Cc1c(CN2CCC(CO)(CCOc3ccccc3)CC2)[nH]c2c(Cl)cccc12,-23%,-19%[11.4 µM],?,50µM*,-5%,?
O=C1NCCN1Cc1ccccc1F,4%,-4%,-37%,45µM*,12%,21%
CC(NC(=O)CSc1nc2sc3c(c2c(=O)n1-c1ccccc1)CCCC3)c1ccccc1 (stereo not drawn),12%,-26%,6%,15%[59 µM],11%,-8%
SMILES,Sfp inh,JMJD2A Tudor inh,BAZ2B inh,G9a inh,HP1b chromo inh,12-LOX inh
Cc1cc(C(C#N)c2cccc(Cl)c2)n2ncnc2n1 (stereo not drawn),11%,?,?,8.9µM*,-6%,180%
COc1ccc(CCN2C(=O)CN(Cc3ccccc3)CC2=O)cc1OC,-5%,-13%,3%,5%,15%,0%
COC(F)(C(=O)Nc1ccccc1C(C)C)C(F)(F)F (stereo not drawn),/,/,/,/,/,-15%
COc1ccccc1CCC(=O)N1CCN(C(=O)c2ccccc2)CC1,2%,-1%,4%,24%,21%,119%
Cc1cccc(N2C(S)=C(C#N)C(=O)NC2c2cccs2)c1 (stereo not drawn),32µM*,-12%,10%,40µM*,26%,?
O=C(Nc1ccccc1N1CCCC1)c1ccc2c(c1)OCO2,0%,-17%[57.1 µM],-39%,45µM*,22%,-21%
COc1cccc(-c2ccc(NC(=O)C3CCCN3C(=O)C3(C)CC3)cc2)c1 (stereo not drawn),/,/,/,/,/,23%
CCCNC(=O)C(Cc1ccccc1)NS(=O)(=O)c1ccc2c(c1)c(=O)n(C)c(=O)n2C (stereo not drawn),23%,-5%,-9%,-19%[59 µM],33%,-19%
Cc1ccc(SC(=O)c2ccccc2Br)cc1,/,/,/,/,/,8%
Cc1noc(C)c1C(=O)N1Cc2ccccc2CC2(CCN(CC3CCNCC3)C2)C1 (stereo not drawn),/,/,/,/,/,-25%[6.33 µM]
Brc1ccc(-c2noc(-c3ccncc3)n2)o1,/,/,/,/,/,46%
CC(=O)c1nc(N2C(=O)CC(Cc3ccc(C)cc3)C2=O)sc1C (stereo not drawn),13%,-24%,?,1.4µM*,37%,-11%
CC(=O)NCCCC(=O)NNC1CC(=O)N(c2cccc(Cl)c2)C1=O (stereo not drawn),?,-16%,-5%,5.6µM*,-24%,0%
CN(CC(=O)Nc1cc(C(F)(F)F)cc(C(F)(F)F)c1)C1CCCCC1,/,/,/,/,/,13%
CCN(CC)CCNC(=O)c1ccc(NC(=O)c2ccc(Cl)c(S(=O)(=O)N3CCCCCC3)c2)cc1,50µM*,?,-17%,/,-24%,?
CN(C)c1ccc2ncccc2c1,/,/,/,/,/,5µM*
O=C(N/C(=C\c1ccc([N+](=O)[O-])cc1)C(=O)N1CCCCC1)c1ccccc1,18%,-17%,-6%,-11%[59 µM],19%,-27%
Cc1nnc(NC(=O)c2ccc(S(=O)(=O)N3CC(C)OC(C)C3)cc2)o1 (stereo not drawn),?,2.8µM*,25µM*,8%,34%,-11%
Cn1nc(-c2ccc(N3CCOCC3)c([N+](=O)[O-])c2)c2ccccc2c1=O,/,/,/,/,/,-12%
C=CCn1c(-c2ccc(Cl)cc2)c[nH]c1=S,3%,25µM*,-27%,1.4µM*,9%,?
COc1ccccc1N1CCN(CC(O)COc2c(OC)cccc2OC)CC1 (stereo not drawn),-9%,-18%,-35%,14µM*,18%,-4%

# Screens from PubChem BioAssay.
